Assay results reported in PubChem BioAssay (Tox21).
Inconclusive results are not listed. Active and inactive are the calls of the source. Unless noted, calls come from the whole dose curve; as a rule, active = well fitted curve in the direction sought with a large enough effect in the repeat runs; inconclusive = weak or mixed curves; inactive = no such curve, though single readings can be large; an effect the other way counts as inactive or inconclusive.

What was measured:
[1] = qHTS assay to identify small molecule antagonists of the estrogen related receptor (ERR) signaling pathway from Tox21 library - cell viability counter screen (AID 1224834); note: nearly all actives have a fitted effect of over 30% in size
Outline: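 ERR reporter cells were plated 6 h before compound addition, then exposed to test compounds in DMSO for 17.5 h at 37 C. Viability was read as CellTiter-Fluor fluorescence after a 30-minute incubation at 37 C.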

[2] = molecular target: Luciferin 4-monooxygenase (Photinus pyralis) (UniProt P08659); assay: qHTS assay to identify small molecule inhibitors of firefly luciferase (AID 1224835); note: nearly all actives have a fitted effect of over 25% in size; note: potency is the fitted concentration of half-maximal effect; for activity change, negative = inhibition: series mostly up to about 120 µM
Sequence of Luciferin 4-monooxygenase (Photinus pyralis) (P08659 whole entry, looked up): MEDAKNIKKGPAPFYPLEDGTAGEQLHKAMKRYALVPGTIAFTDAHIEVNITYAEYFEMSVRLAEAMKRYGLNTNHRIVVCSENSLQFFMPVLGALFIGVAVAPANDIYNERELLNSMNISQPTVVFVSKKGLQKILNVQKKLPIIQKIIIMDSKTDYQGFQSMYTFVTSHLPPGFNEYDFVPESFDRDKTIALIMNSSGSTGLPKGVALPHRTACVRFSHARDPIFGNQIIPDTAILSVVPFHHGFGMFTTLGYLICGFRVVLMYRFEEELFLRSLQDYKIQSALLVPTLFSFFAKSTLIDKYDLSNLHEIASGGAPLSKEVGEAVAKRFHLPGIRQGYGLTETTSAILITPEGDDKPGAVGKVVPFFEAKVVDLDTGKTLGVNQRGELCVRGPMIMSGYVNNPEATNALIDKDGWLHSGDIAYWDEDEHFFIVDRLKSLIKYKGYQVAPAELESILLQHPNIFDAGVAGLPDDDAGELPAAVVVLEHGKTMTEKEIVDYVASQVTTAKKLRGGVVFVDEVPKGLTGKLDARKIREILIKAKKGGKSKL
Outline: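 Biochemical qHTS: compounds run as interplate titrations against purified firefly enzyme, with D-luciferin and ATP each at its KM concentration. Light output recorded by CCD imaging.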

[3] = qHTS assay to identify small molecule agonists of the constitutive androstane receptor (CAR) signaling pathway - cell viability counter screen (AID 1224836); note: series mostly up to about 92 µM; nearly all actives have a fitted effect of over 45% in size
Outline: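 Counter screen multiplexed with the CAR reporter readout: HepG2 cells co-transfected with hCAR and the CYP2B6-2.2kb construct receive a 15-concentration compound series and 0.75 uM PK11195 (final), then CellTiter-Fluor fluorescence is read after 23 h.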

[4] = qHTS assay to identify small molecule antagonists of the constitutive androstane receptor (CAR) signaling pathway - cell viability counter screen (AID 1224837); note: series mostly up to about 92 µM; nearly all actives have a fitted effect of over 45% in size
Outline: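 HepG2 cells stably expressing hCAR and a CYP2B6-2.2kb reporter were plated and pre-incubated 4 hr at 37 C/5% CO2, then given compounds at 15 concentrations plus 50 nM CITCO (final). After 23 hr, viability was read by CellTiter-Fluor fluorescence.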

[5] = molecular target: Nuclear receptor subfamily 1 group I member 3 (Homo sapiens) (UniProt Q14994); assay: qHTS assay to identify small molecule antagonists of the constitutive androstane receptor (CAR) signaling pathway (AID 1224838); note: nearly all actives have a fitted effect of over 40% in size
Sequence of Nuclear receptor subfamily 1 group I member 3 (Homo sapiens) (Q14994 whole entry, looked up): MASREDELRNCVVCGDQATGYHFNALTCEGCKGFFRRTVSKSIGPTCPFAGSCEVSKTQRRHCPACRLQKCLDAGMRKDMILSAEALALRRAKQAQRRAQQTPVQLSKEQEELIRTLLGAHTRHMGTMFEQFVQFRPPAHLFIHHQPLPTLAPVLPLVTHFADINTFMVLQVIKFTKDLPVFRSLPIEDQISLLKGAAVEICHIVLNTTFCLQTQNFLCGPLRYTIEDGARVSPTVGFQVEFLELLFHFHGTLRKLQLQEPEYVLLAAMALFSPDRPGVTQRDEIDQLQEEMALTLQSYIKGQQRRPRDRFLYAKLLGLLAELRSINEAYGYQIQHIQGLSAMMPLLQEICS
Outline: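 HepG2 cells stably co-transfected with hCAR and a CYP2B6-2.2kb luciferase reporter were seeded 4 h before compound addition at 15 concentrations. Cells were stimulated with 50 nM CITCO (final) for 24 h at 37 C; luciferase luminescence was then read.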

[6] = molecular target: Nuclear receptor subfamily 1 group I member 3 (Homo sapiens) (UniProt Q14994); assay: qHTS assay to identify small molecule agonists of the constitutive androstane receptor (CAR) signaling pathway (AID 1224839); note: series mostly up to about 92 µM; nearly all actives have a fitted effect of over 15% in size
Outline: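 A 15-concentration quantitative screen uses HepG2 cells co-transfected stably with human CAR and CYP2B6-2.2kb reporter. Treatment lasts 24 h with 0.75 uM PK11195 final present; ONE-Glo luminescence is the signal.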

[7] = qHTS assay to identify small molecule antagonists of the estrogen related receptor signaling pathway with the pleiotropic PPARgamma coactivator (PGC) from Tox21 10K library - cell viability counter screen (AID 1224840; active = well fitted cell-killing curve with a large enough effect in the repeat runs, not every such curve was filed as active; note: nearly all actives have a fitted effect of over 40% in size)
Outline: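 PGC/ERR cells were seeded at 2,000 cells/well and left 6 hours at 37 C/5% CO2 before pin-tool addition of compounds in DMSO. After 17.5 hours at 37 C, CellTiter-Fluor was added and fluorescence read 30 minutes later.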

[8] = qHTS assay to identify small molecule antagonists of the estrogen related receptor signaling pathway with the pleiotropic PPARgamma coactivator (PGC) from Tox21 10K library (AID 1224841; call rule not given here; note: series mostly up to about 92 µM; actives are mostly falling curves and most rising ones were filed inactive; nearly all actives have a fitted effect of over 50% in size)
Outline: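 PGC/ERR reporter cells were seeded at 2,000 cells/well and held 6 hours at 37 C/5% CO2 before pin-tool addition of compounds in DMSO. After 18 hours at 37 C, One-Glo was added and luminescence read after 30 minutes at room temperature.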

[9] = qHTS assay to identify small molecule agonists of the estrogen related receptor signaling pathway with the pleiotropic PPARgamma coactivator (PGC) from Tox21 10K library (AID 1224842); note: nearly all actives have a fitted effect of over 15% in size
Outline: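 PGC/ERR reporter cell line, 2,000 cells per well, incubated 6 h at 37 C before 23 nL compound in DMSO was added. After 18 h at 37 C, One-Glo luminescence read following 30 min at room temperature.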

[10] = molecular target: Thyrotropin receptor (Homo sapiens) (UniProt P16473); assay: qHTS assay to identify small molecule agonists of the thyroid stimulating hormone receptor (TSHR) signaling pathway (AID 1224843; calls by dose curve; note: nearly all actives have a fitted effect of over 45% in size)
Sequence of Thyrotropin receptor (Homo sapiens) (P16473 whole entry, looked up): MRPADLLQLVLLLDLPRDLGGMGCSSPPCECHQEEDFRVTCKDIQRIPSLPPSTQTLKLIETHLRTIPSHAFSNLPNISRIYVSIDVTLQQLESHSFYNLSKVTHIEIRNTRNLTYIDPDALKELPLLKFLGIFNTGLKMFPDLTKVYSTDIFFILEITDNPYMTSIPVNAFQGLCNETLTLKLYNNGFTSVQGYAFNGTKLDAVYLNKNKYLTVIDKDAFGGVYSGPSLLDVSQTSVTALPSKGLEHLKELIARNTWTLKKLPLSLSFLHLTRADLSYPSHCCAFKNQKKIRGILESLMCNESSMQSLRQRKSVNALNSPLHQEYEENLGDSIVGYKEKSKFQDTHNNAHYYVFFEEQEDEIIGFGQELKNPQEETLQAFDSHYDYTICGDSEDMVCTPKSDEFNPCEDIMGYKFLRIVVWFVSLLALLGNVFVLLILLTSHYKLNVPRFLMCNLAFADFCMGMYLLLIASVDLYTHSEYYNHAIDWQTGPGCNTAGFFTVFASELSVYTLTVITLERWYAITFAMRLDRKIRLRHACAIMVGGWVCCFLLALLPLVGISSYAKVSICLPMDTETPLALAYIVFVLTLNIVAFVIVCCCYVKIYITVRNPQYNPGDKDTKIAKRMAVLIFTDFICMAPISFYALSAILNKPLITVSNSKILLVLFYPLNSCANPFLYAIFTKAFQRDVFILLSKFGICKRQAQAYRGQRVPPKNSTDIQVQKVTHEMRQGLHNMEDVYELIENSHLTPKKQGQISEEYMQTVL
Outline: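 Steps: seed 800 TSHR-HEK293 cells per well; add test compound and hold 30 min at ambient temperature; dispense cAMP-d2 then anti-cAMP cryptate; incubate 1 h at ambient; measure fluorescence intensity.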
% is set by controls: 0 for no effect and ±100 for the full control effect.

COc1nccnc1NS(=O)(=O)c1ccc(N)cc1
inactive: Potency [1] | Potency [2] | Potency [3] | Potency [4] | outcome [5] | Potency [6] | outcome [7] | Potency [8] | outcome [9] | Potency [10]

Cc1ccc(C=O)cc1C
inactive: Potency [1] | Potency [2] | Potency [3] | Potency [4] | outcome [5] | Potency [6] | outcome [7] | Potency [10]

C=C1CC/C=C(\C)CC[C@@H]2[C@@H]1CC2(C)C
inactive: Potency [1] | Potency [2] | Potency [3] | Potency [4] | outcome [5] | Potency [6] | outcome [7] | Potency [8] | outcome [9] | Potency [10]

CC(=O)c1sc(C)nc1C
inactive: Potency [1] | Potency [2] | Potency [3] | Potency [4] | outcome [5] | Potency [6] | outcome [7] | Potency [8] | outcome [9] | Potency [10]

CCCCC(CC)COCCO (centres undefined)
inactive: Potency [1] | Potency [2] | Potency [3] | Potency [4] | outcome [5] | Potency [6] | outcome [7] | Potency [8] | outcome [9] | Potency [10]

CN1CCN(CC(=O)N2c3ccccc3C(=O)Nc3cccnc32)CC1
inactive: viability change, negative = cytotoxic [1] 2.62% [at 8.39 µM] | activity change, negative = inhibition [2] 1.23% [at 10.5 µM] | viability change, negative = cytotoxic [3] -1.77% [at 8.39 µM] | activity change, negative = cytotoxicity [4] 7.37% [at 8.39 µM] | activity, negative = inhibition [5] -1.39% [at 8.39 µM] | activation [6] -1% [at 8.39 µM] | viability change, negative = cytotoxic [7] 8.41% [at 8.39 µM] | activity, negative = inhibition [8] 2.2% [at 8.39 µM] | activation [9] 0.61% [at 8.39 µM] | activation [10] 3.54% [at 8.39 µM]

O=S(=O)(O)c1ccc2cc(O)c(S(=O)(=O)O)cc2c1
inactive: Potency [1] | Potency [2] | Potency [3] | Potency [4] | outcome [5] | Potency [6] | outcome [7] | Potency [10]

CC(C)=O
inactive: Potency [1] | Potency [2] | Potency [3] | Potency [4] | outcome [5] | Potency [6] | outcome [7] | Potency [10]

CC(=O)N[C@@H](CCC(=O)O)C(=O)O
inactive: Potency [1] | Potency [2] | Potency [3] | Potency [4] | outcome [5] | Potency [6] | outcome [7] | Potency [8] | outcome [9] | Potency [10]

CCOC(=O)[C@H](CCc1ccccc1)N[C@@H](C)C(=O)N1C(=O)N(C)C[C@H]1C(=O)O
inactive: Potency [1] | Potency [2] | Potency [3] | Potency [4] | outcome [5] | Potency [6] | outcome [7] | Potency [10]

CC(=O)Nc1ccc(S(=O)(=O)Cl)cc1
inactive: Potency [1] | Potency [2] | Potency [3] | Potency [4] | outcome [5] | Potency [6] | outcome [7] | outcome [9]

c1ccc2nccnc2c1
inactive: Potency [1] | Potency [2] | Potency [3] | Potency [4] | outcome [5] | Potency [6] | outcome [7] | Potency [10]

COCCOCCOCCOCCO
inactive: Potency [1] | Potency [2] | Potency [3] | Potency [4] | outcome [5] | Potency [6] | outcome [7] | Potency [10]

CCCCCOC(=O)CCC
inactive: Potency [1] | Potency [2] | Potency [3] | Potency [4] | outcome [5] | Potency [6] | outcome [7] | Potency [8] | outcome [9] | Potency [10]

CC1(C)S[C@@H]2[C@H](N=CN3CCCCCC3)C(=O)N2[C@H]1C(=O)O
inactive: Potency [1] | Potency [2] | Potency [3] | Potency [4] | outcome [5] | Potency [6] | outcome [7] | Potency [10]

COC(=O)CCc1ccc(OCC(O)CNC(C)C)cc1 (centres undefined)
inactive: Potency [1] | Potency [2] | Potency [3] | Potency [4] | outcome [5] | Potency [6] | outcome [7] | Potency [8] | outcome [9] | Potency [10]

CC(=O)/C=C/C1C(C)=CCC(C)C1(C)C (centres undefined)
inactive: Potency [1] | Potency [2] | Potency [3] | Potency [4] | outcome [5] | Potency [6] | outcome [7] | Potency [8] | outcome [9] | Potency [10]

CCC(C)NC(N)=O (centres undefined)
inactive: Potency [1] | Potency [2] | Potency [3] | Potency [4] | outcome [5] | Potency [6] | outcome [7] | Potency [10]

Cc1ccccc1OCC(O)CO (centres undefined)
inactive: Potency [1] | Potency [2] | Potency [3] | Potency [4] | outcome [5] | Potency [6] | outcome [7] | Potency [8] | outcome [9] | Potency [10]

CCCCCCCCCC(C)=O
inactive: Potency [1] | Potency [2] | Potency [3] | Potency [4] | outcome [5] | Potency [6] | outcome [7] | Potency [10]

CCCCCCCC/C=C\CCCCCCCC(=O)OCCCC
inactive: viability change, negative = cytotoxic [1] -0.0583% [at 19 µM] | activity change, negative = inhibition [2] -1.11% [at 23.6 µM] | viability change, negative = cytotoxic [3] -5.62% [at 19 µM] | activity change, negative = cytotoxicity [4] 3.28% [at 19 µM] | activity, negative = inhibition [5] 20.6% [at 19 µM] | activation [6] 0.178% [at 19 µM] | viability change, negative = cytotoxic [7] -2.58% [at 19 µM] | activation [9] -2.76% [at 19 µM] | activation [10] 1.53% [at 19 µM]

ClCCCl
inactive: Potency [1] | Potency [2] | Potency [3] | Potency [4] | outcome [5] | Potency [6] | outcome [7] | outcome [9]

O=C(CCN1CCN(CCO)CC1)N1c2ccccc2Sc2ccc(C(F)(F)F)cc21
inactive: Potency [1] | Potency [2] | Potency [3] | Potency [4] | outcome [5] | Potency [6] | outcome [7] | Potency [10]

NNc1nnc(NN)c2ccccc12
active: Potency [2] 17.4 µM
inactive: Potency [1] | Potency [3] | Potency [4] | outcome [5] | Potency [6] | outcome [7] | Potency [10]

N[C@@H](COP(=O)(O)O)C(=O)O
inactive: viability change, negative = cytotoxic [1] -0.524% [at 19 µM] | activity change, negative = inhibition [2] 0.319% [at 23.6 µM] | viability change, negative = cytotoxic [3] 0.478% [at 19 µM] | activity change, negative = cytotoxicity [4] 10.4% [at 19 µM] | activity, negative = inhibition [5] 2.8% [at 19 µM] | activation [6] -2.56% [at 19 µM] | viability change, negative = cytotoxic [7] 2.06% [at 19 µM] | activation [10] 7.34% [at 19 µM]

C=COCCOCCOCCOC=C
inactive: Potency [1] | Potency [2] | Potency [3] | Potency [4] | outcome [5] | Potency [6] | outcome [7] | Potency [10]
